CDC25B-CDK2 inh: human CDC25B-CDK2/CyclinA binding inhibition; z-score (concentration not given with the values); 94,000 compounds, 0.72% hits; HTRF CDC25B-CDK2/CyclinA binding, anti-His/anti-Flag; active compounds read high; P30305+P24941; in the data active = z-score above about 3.2
HIV TAR-Tat: HIV-1 TAR-Tat binding disruption. z-score (no concentration beside the values). AID 1259389. HIV-1 TAR RNA, Tat peptide displacement FRET; active compounds read high. 100,000 compounds, 0.6% hits; active = z-score of 3 or more in at least 2 runs
The depositor's hits bear a star; . = no result given. Shown are actives, neighbours in structure and some others; about 0.86% of the full set was active somewhere.

SMILES | CDC25B-CDK2 inh | HIV TAR-Tat
Oc1ccc(Cc2ccc(O)c3ncccc23)c2cccnc12 | -3.8 | 1.9
O=C(CSc1nc(=O)n(-c2ccccc2)c2c1CCC2)c1ccc2c(c1)OCCO2 | -1.1 | -0.04
CCCCCCCCCCCCCCCC(=O)OC[C@H](O)[C@H]1OC(=O)C(O)=C1O | . | 17*
CCc1ccccc1-n1nnc(-c2nc(-c3ccc(Cl)cc3)no2)c1N | . | 1.6
O=C(O)CCCNc1cc(N2CCN(C3CCCCC3)CC2)c2noc3c2c1C(=O)c1ccccc1-3 | 13* | -3.4
Cc1ccc(/C(C#N)=C/c2cccs2)cc1 | -0.64 | .
N#CC1=C2SCN(CCN3CCOCC3)CN2C(=O)CC1c1ccc(F)cc1 (configuration not stated) | 0.4 | 1.7
Cc1noc(C)c1-c1nc(-c2ccccc2)no1 | -0.98 | .
COc1cc(CNCCSc2nnnn2C)cc(Br)c1OCc1ccc(F)cc1 | 1.4 | 1.5
CC(=O)N1CCN(CCn2c(C)c3c(=O)n(-c4nc5ccccc5s4)[nH]c3cc2=O)CC1 | -0.61 | 0.25
Cc1ccc(C2CC(c3ccc(OCc4ccccc4)cc3)n3nc(N)nc3N2)cc1 (configuration not stated) | 0.61 | 1
CCOc1cc(CNc2ccc3[nH]c(=O)[nH]c3c2)cc(Br)c1OC | 6.1* | -0.04
CCOC(=O)c1nn(-c2ccc(OC)cc2)c(=O)c2c(NC(=O)C3CCCC3)scc12 | -1.4 | .
CCOc1ccc(-c2cc(C(=O)O)c3c(-c4ccc(Br)cc4)[nH]nc3n2)cc1 | . | 1.3
Cc1ccnc(NS(=O)(=O)c2ccc(NC(=O)c3nn(-c4ccc(F)cc4)ccc3=O)cc2)n1 | -0.37 | 0.17
COc1ccc2c3c([nH]c2c1)C(C)(C(=O)O)NCC3 (configuration not stated) | 5.1 | -8.2
CCn1c(C(=O)N2CCC(C(=O)NC(C)c3ccccc3)CC2)cc2sccc21 (configuration not stated) | -2 | .
Cc1cccc(OCc2nn3c(-c4ccncc4)nnc3s2)c1 | 0 | -0.74
CCNc1cc(N(C)CCO)c2noc3c2c1C(=O)c1ccccc1-3 | -0.52 | -0.08
Cc1nn2c(=O)cc(COC(=O)c3cccc(F)c3)nc2s1 | . | 2.1
COc1ccc(N2CSC3=C(C#N)C(c4ccccc4)CC(=O)N3C2)c(OC)c1 (configuration not stated) | 4.3* | -2
CCOC(=O)c1nc(-c2ccc([N+](=O)[O-])o2)no1 | -2.9 | .
Cc1cc2oc(C(=O)Nc3ccc(S(=O)(=O)Nc4onc(C)c4C)cc3)cc(=O)c2cc1C | -0.43 | 4.4*
Nc1cccc(N2CCn3c(nc4ccccc43)C2)c1 | 7.4* | -3.4
CC(=O)N1N=C(c2cc(C3CC3)nc3ccccc23)OC1c1ccc2c(c1)OCO2 (configuration not stated) | . | 4.4*
SMILES | CDC25B-CDK2 inh | HIV TAR-Tat
O=C(CSc1nc2ncccc2[nH]1)N1CCCC1 | . | 0.18
CCCn1c2ccccc2c2cnn(CC(=O)Nc3nnc(CC)s3)c(=O)c21 | . | 0.62
CCc1cc(Nc2ccc(C)cc2C)n2ncnc2n1 | -2.7 | 0.18
COc1ccc(C2CC(=O)N3CN(c4ccc(Cl)cc4)CSC3=C2C#N)c(OC)c1 (configuration not stated) | 6* | 0.43
O=C(OC[C@H]1O[C@H](OC(=O)c2cc(O)c(O)c(OC(=O)c3cc(O)c(O)c(O)c3)c2)[C@H](OC(=O)c2cc(O)c(O)c(OC(=O)c3cc(O)c(O)c(O)c3)c2)[C@@H](OC(=O)c2cc(O)c(O)c(OC(=O)c3cc(O)c(O)c(O)c3)c2)[C@@H]1OC(=O)c1cc(O)c(O)c(OC(=O)c2cc(O)c(O)c(O)c2)c1)c1cc(O)c(O)c(OC(=O)c2cc(O)c(O)c(O)c2)c1 | . | 26*
Cc1ccc(C)n1-c1cccc(N)c1 | 4 | -3.2
CC(=O)Nc1nn2c(-c3ccco3)nnc2s1 | -1.2 | 1.5
Cc1cn2c(=O)c(S(=O)(=O)NCc3cccs3)c(C)nc2s1 | . | -0.85
CCOC(=O)C1=C(C)Nc2nc(SCC(C)C)[nH]c(=O)c2C1c1cccnc1 (configuration not stated) | 0.01 | -0.14
Cc1ccc2oc(-c3cc(NC(=O)/C=C/c4ccccc4)ccc3O)nc2c1 | -1.4 | .
COc1ccc(NC(=O)C(C)Sc2nnc(Cc3c(C)nc4c(C)cccn4c3=O)n2C)cc1 (configuration not stated) | 7.2* | -0.94
CCOC(=O)c1cnc2ccc(Br)cc2c1NCc1ccco1 | -3.2 | -1.2
Cc1cc2c(cc1NS(=O)(=O)c1cnc[nH]1)n(C)c(=O)c(=O)n2C | . | -0.41
COc1ccc(C2CC(c3cccnc3)Nc3nnnn32)c(OC)c1OC (configuration not stated) | -2.2 | .
CCOCCCNc1cc(N2CCN(c3ccccc3)CC2)c2noc3c2c1C(=O)c1ccccc1-3 | -1.5 | 1.6
Cc1[nH]ccc2c1[nH]c1cc(=O)ccc12 | . | 22*
C#CCN1C(=O)C(O)(CC(=O)c2ccc(OC)cc2)c2cc(Br)ccc21 (configuration not stated) | -0.24 | .
CCSc1ncc2c(=O)n(CC(=O)NCc3ccc4c(c3)OCO4)cnc2n1 | . | 13*
COC(=O)c1c(SCC(=O)Nc2ccc(F)cc2)[nH]c2ccc(Cl)cc2c1=O | . | 16*
Cc1ccc(-c2cc3c4c(C)n(C)c(C)c4c(C)nn3c2)o1 | 16* | 36*
CCC(C(=O)Nc1cccc(Cl)c1)n1nc(C)c2sc3ccccc3c2c1=O (configuration not stated) | 0.04 | 13*
CCOc1ccc(-c2csc(-c3cc4c([nH]c3=O)CC(c3ccco3)CC4=O)n2)cc1 (configuration not stated) | 19* | -5.3
COC(=O)c1c(N)n(-c2ccc(OC)c(OC)c2)c2nc3ccccc3nc12 | 10* | 1.2
COc1ccc(CNc2ccc3c(c2)ncn3C)cc1OC | 2.3 | 1.3
COc1cccc(C2CC(=O)N3CN(c4ccccc4)CSC3=C2C#N)c1OC (configuration not stated) | 3.5* | 1.7
SMILES | CDC25B-CDK2 inh | HIV TAR-Tat
Oc1ccc([C@H]2Oc3cc(O)cc(O)c3C[C@H]2O)cc1 | . | -0.59
CN(C)c1ccc(C2Nc3ccccc3NC3=C2C(=O)CC(c2cccs2)C3)cc1 (configuration not stated) | 7.4* | 0.13
Cc1c(COC(=O)c2ccccc2)sc2ccccc12 | -1.7 | .
COc1ccc2ccccc2c1C1CC(=O)N2CN(c3ccccc3)CSC2=C1C#N (configuration not stated) | 4.8* | -1.1
Cc1ccc(S(=O)(=O)Nc2cc(Sc3nc4ccccc4[nH]3)c(O)c3ccccc23)cc1 | 18* | .
CNC(=O)c1c(NC(=O)c2ccc(C)cc2)sc2c1CCC2 | . | -2.2
Cn1c(=O)[nH]c2nnc(-c3cccnc3)nc2c1=O | -1.7 | 0.12
Nc1nc(N2CCCCC2)nc(Nc2ccccc2)c1[N+](=O)[O-] | . | 1.2
CCN(CC)CCn1c(C)c(C)c2c1ncn1nc(-c3ccc(F)cc3)nc21 | -0.31 | 0.85
O=c1c(O)c(-c2ccccc2O)oc2cc(O)cc(O)c12 | . | 2.5
Cc1cc2c3c([nH]c2cc1S(=O)(=O)NCC1CCCO1)CC(C)(C)CC3=O (configuration not stated) | . | 0.43
COCCNC(=O)Nc1ccc2sc(NS(=O)(=O)c3ccccc3)nc2c1 | . | 2.6
Cc1cc(Nc2ccc3c(c2)OCO3)n2nc(-c3ccco3)nc2n1 | . | 18*
O=C(O)c1sccc1S(=O)(=O)Nc1ccccc1N1CCOCC1 | 19* | .
COc1ccc2cc(C(=O)Nc3ccc(Cl)cc3)sc(=O)c2c1OC | 0.18 | 6.4*
O=c1c2c3c(sc2nnn1CCCOc1ccccc1)CCCC3 | 1 | 1.5
COc1ccc(CN2CSC3=C(C#N)C(c4ccc(F)cc4)CC(=O)N3C2)cc1 (configuration not stated) | 3.6* | 0.92
C=CCSc1nc2c(c(=O)[nH]1)C(c1cc(F)cc(F)c1)CC(=O)N2 (configuration not stated) | -1.4 | -0.27
COc1ccc2ccccc2c1C1CC(=O)N2CN(c3ccc(F)cc3)CSC2=C1C#N (configuration not stated) | 2.6 | 0.3
CC(=O)Nc1c2n(c3ccc(F)cc13)CC(C)(C(=O)NC1CCCCC1)N(CCC(C)C)C2=O (configuration not stated) | . | 1.5
COc1cc(C2CC(=O)N3CN(c4ccc(Cl)cc4)CSC3=C2C#N)ccc1O (configuration not stated) | 4.2* | 25*
CN1C(C(=O)Nc2sc3c(c2C(N)=O)CCCC3)=CC(c2ccco2)=NS1(=O)=O | -1.4 | 0.79
CN1CCc2c(n(CC(O)CN3C(=O)c4ccccc4S3(=O)=O)c3ccccc23)C1=O (configuration not stated) | 19* | 0.59
O=C(CSCC(=O)Nc1cccc(C(F)(F)F)c1)Nc1ccccc1 | -1.5 | .
COc1ccc(CNS(=O)(=O)c2ccc3c(c2)S(=O)(=O)N=CN3)cc1 | . | -1.5
Cc1cc(C)n2c(SCc3ccc(Br)cc3)nnc2n1 | -1.4 | 0.81
N#CC1=C2SCN(c3ccccc3F)CN2C(=O)CC1c1cccc(Br)c1 (configuration not stated) | 2.7 | -1
N=C1C(c2nc3ccccc3[nH]2)=C(O)CN1c1ccccc1F | -0.68 | 1.8

Screening data (PubChem)
